From PubChem BioAssay AID1159580 (chemical genetic matrix, 2015)
Hit rate of the full screen: of about 5,500 compounds, about 2,000 (36%) were called active. Not shown: some 18% with an inconclusive outcome. Rule as the data show it: active = normalized growth mostly below about 0.91 (no sharp cut-off); inconclusive = no clear call, values can overlap the other calls; inactive = mostly above about 0.92. This is one part of the list. Where a SMILES comes first, the peptide text is derived from it.

Assay: chemical genetic growth profiling, strain panel (AID 1159580);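 also: tested at 20 µM; growth read once vehicle control cultures reached saturation at 30 °C; 1 = growth at the plate median or of vehicle wells; lower values mean less growth of the strain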
Conditions: growth OD

Measured: normalized growth

CC(=O)N[C@@H](CC(=O)O)C(=O)N[C@@H](CCC(=O)O)C(=O)O (Ac-Asp-Glu-OH)
inactive: S. cerevisiae deletion strains, locus YJR075W, strain HOC1, hits give low values 1.01 | S. cerevisiae deletion strains, locus YKL009W, strain mrt4, hits give low values 0.987 | S. cerevisiae deletion strains, locus YKL068W, hits give low values 0.997 | S. cerevisiae deletion strains, locus YKL085W, strain MDH1 (second series), hits give low values 0.985 | S. cerevisiae deletion strains, locus YKL085W, strain MDH1, hits give low values 0.985 | S. cerevisiae deletion strains, locus YKL160W, strain elf1, hits give low values 1.01 | S. cerevisiae deletion strains, locus YKL190W, strain CNB1, hits give low values 1.02 | S. cerevisiae deletion strains, locus YKR001C, strain vps1, hits give low values 0.989 | S. cerevisiae deletion strains, locus YKR026C, strain gcn3, hits give low values 1 | S. cerevisiae deletion strains, locus YKR091W, strain srl3, hits give low values 0.996 | S. cerevisiae deletion strains, locus YLL001W, strain dnm1, hits give low values 0.994 | S. cerevisiae deletion strains, locus YLL026W, hits give low values 1 | S. cerevisiae deletion strains, locus YLL041C, strain sdh2, hits give low values 1 | S. cerevisiae deletion strains, locus YLR027C, strain aat2, hits give low values 1.01 | S. cerevisiae deletion strains, locus YLR039C, strain RIC1, hits give low values 1.04 | S. cerevisiae deletion strains, locus YLR058C, strain SHM2, hits give low values 1.01 | S. cerevisiae deletion strains, locus YLR102C, strain apc9, hits give low values 0.984 | S. cerevisiae deletion strains, locus YLR113W, strain HOG1, hits give low values 0.987 | S. cerevisiae deletion strains, locus YLR221C, strain rsa3, hits give low values 1 | S. cerevisiae deletion strains, locus YLR258W, strain gsy2, hits give low values 0.992 | S. cerevisiae deletion strains, locus YLR262C, strain YPT6 (second series), hits give low values 1.02 | S. cerevisiae deletion strains, locus YLR262C, strain YPT6, hits give low values 1.04 | S. cerevisiae deletion strains, locus YLR268W, strain sec22, hits give low values 0.981 | S. cerevisiae deletion strains, locus YLR320W, strain mms22, hits give low values 1 | S. cerevisiae deletion strains, locus YLR330W, strain CHS5, hits give low values 1.02 | S. cerevisiae deletion strains, locus YLR342W, strain FKS1 (second series), hits give low values 0.996 | S. cerevisiae deletion strains, locus YLR342W, strain FKS1, hits give low values 1 | S. cerevisiae deletion strains, locus YLR357W, strain rsc2, hits give low values 0.987 | S. cerevisiae deletion strains, locus YLR370C, strain arc18, hits give low values 1.02 | S. cerevisiae deletion strains, locus YLR371W, strain rom2, hits give low values 0.99 | S. cerevisiae deletion strains, locus YLR384C, strain iki3, hits give low values 0.998 | S. cerevisiae deletion strains, locus YLR418C, strain cdc73, hits give low values 0.982 | S. cerevisiae deletion strains, locus YML016C, strain PPZ1, hits give low values 1.02 | S. cerevisiae deletion strains, locus YML032C, strain rad52, hits give low values 0.985 | S. cerevisiae deletion strains, locus YML120C, strain ndi1, hits give low values 1.01 | S. cerevisiae deletion strains, locus YML124C, strain tub3, hits give low values 0.984 | S. cerevisiae deletion strains, locus YMR058W, strain fet3, hits give low values 1.01 | S. cerevisiae deletion strains, locus YMR078C, strain ctf18, hits give low values 1 | S. cerevisiae deletion strains, locus YMR125W, strain sto1, hits give low values 0.987 | S. cerevisiae deletion strains, locus YMR129W, hits give low values 1.01 | S. cerevisiae deletion strains, locus YMR205C, strain PFK2, hits give low values 0.967 | S. cerevisiae deletion strains, locus YMR223W, strain ubp8, hits give low values 0.983 | S. cerevisiae deletion strains, locus YMR231W, strain pep5, hits give low values 1.01 | S. cerevisiae deletion strains, locus YMR263W, strain SAP30, hits give low values 1.03 | S. cerevisiae deletion strains, locus YMR307W, strain GAS1, hits give low values 1.01 | S. cerevisiae deletion strains, locus YNL067W, strain RPL9B, hits give low values 1.02 | S. cerevisiae deletion strains, locus YNL071W, strain lat1, hits give low values 1.02 | S. cerevisiae deletion strains, locus YNL128W, strain TEP1, hits give low values 1.02 | S. cerevisiae deletion strains, locus YNL153C, strain GIM3, hits give low values 1.01 | S. cerevisiae deletion strains, locus YNL183C, strain NPR1, hits give low values 0.894 | S. cerevisiae deletion strains, locus YNL209W, strain ssb2, hits give low values 0.997 | S. cerevisiae deletion strains, locus YNL233W, strain BNI4, hits give low values 1.02 | S. cerevisiae deletion strains, locus YNL248C, strain rpa49, hits give low values 1.01 | S. cerevisiae deletion strains, locus YNL250W, strain rad50, hits give low values 0.982 | S. cerevisiae deletion strains, locus YNL271C, strain bni1, hits give low values 0.984 | S. cerevisiae deletion strains, locus YNL298W, strain CLA4, hits give low values 0.987 | S. cerevisiae deletion strains, locus YNL307C, strain MCK1, hits give low values 0.988 | S. cerevisiae deletion strains, locus YNL322C, strain KRE1 (second series), hits give low values 1 | S. cerevisiae deletion strains, locus YNL322C, strain KRE1, hits give low values 1.01 | S. cerevisiae deletion strains, locus YNR049C, strain mso1, hits give low values 1.01 | S. cerevisiae deletion strains, locus YNR052C, strain pop2, hits give low values 0.991 | S. cerevisiae deletion strains, locus YOL006C, strain TOP1, hits give low values 1.03 | S. cerevisiae deletion strains, locus YOL012C, strain htz1 0.942 | S. cerevisiae deletion strains, locus YOL147C, strain pex11, hits give low values 0.987 | S. cerevisiae deletion strains, locus YOR001W, strain rrp6, hits give low values 1.01 | S. cerevisiae deletion strains, locus YOR061W, strain CKA2, hits give low values 1.01 | S. cerevisiae deletion strains, locus YOR069W, strain VPS5, hits give low values 1.01 | S. cerevisiae deletion strains, locus YOR070C, strain gyp1, hits give low values 1.01 | S. cerevisiae deletion strains, locus YOR080W, strain dia2, hits give low values 0.988 | S. cerevisiae deletion strains, locus YOR083W, strain WHI5, hits give low values 1.01 | S. cerevisiae deletion strains, locus YOR106W, strain vam3, hits give low values 1.02 | S. cerevisiae deletion strains, locus YOR136W, strain idh2, hits give low values 0.99 | S. cerevisiae deletion strains, locus YOR144C, strain elg1, hits give low values 1 | S. cerevisiae deletion strains, locus YOR184W, strain ser1, hits give low values 0.979 | S. cerevisiae deletion strains, locus YOR231W, strain MKK1, hits give low values 0.982 | S. cerevisiae deletion strains, locus YOR265W, strain rbl2, hits give low values 1.01 | S. cerevisiae deletion strains, locus YOR270C, strain vph1, hits give low values 1.1 | S. cerevisiae deletion strains, locus YOR290C, strain snf2, hits give low values 0.975 | S. cerevisiae deletion strains, locus YOR316C, strain cot1, hits give low values 0.997 | S. cerevisiae deletion strains, locus YPL051W, strain arl3, hits give low values 1.01 | S. cerevisiae deletion strains, locus YPL055C, strain LGE1, hits give low values 1.02 | S. cerevisiae deletion strains, locus YPL078C, strain atp4, hits give low values 1.03 | S. cerevisiae deletion strains, locus YPL106C, strain sse1, hits give low values 0.975 | S. cerevisiae deletion strains, locus YPL240C, strain hsp82, hits give low values 1.01 | S. cerevisiae deletion strains, locus YPL241C, strain CIN2, hits give low values 1.01 | S. cerevisiae deletion strains, locus YPL256C, strain CLN2, hits give low values 1.01 | S. cerevisiae deletion strains, locus YPR119W, strain clb2, hits give low values 0.99 | S. cerevisiae deletion strains, locus YPR141C, strain kar3, hits give low values 0.995 | S. cerevisiae deletion strains, locus YPR163C, strain tif3, hits give low values 0.99 | S. cerevisiae deletion strains, locus YPR167C, strain met16, hits give low values 0.991 | S. cerevisiae deletion strains, strain wtn01, hits give low values 0.989 | S. cerevisiae strains, strain wild type, hits give low values 1
